# From the supplement of paper PMC8728848
# About 410 targets per protein were measured; listed, in parts, are those with the strongest signals and a random draw of the rest.
# How the values were obtained:
# Assay in all cases: glycan array binding signal (z-score within array); higher = stronger binding
# Details in all cases: glycan notation: IUPAC condensed, linker removed
# [1] = target: Fuc(a1-2)Gal(b1-3)GlcNAc(b1-3)GalNAc
# How it was run: (§1)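 Glycan array data came from 3228 arrays in the Consortium for Functional Glycomics database, and only arrays with an available protein sequence were kept. Glycan names were put into IUPAC-condensed notation, and columns mapping to the same glycan were averaged. The binding signal is a within-array Z-score, averaged across arrays of one protein sequence run at different concentrations or buffers and across linkers. A negative Z-score can be read as non-binding.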
# [2] = target: Fuc(a1-2)Gal(b1-4)GlcNAc6S
# How it was run: as §1
# [3] = target: Fuc(a1-2)Gal(b1-4)[Fuc(a1-3)]GlcNAc(b1-2)[Fuc(a1-2)Gal(b1-4)[Fuc(a1-3)]GlcNAc(b1-4)]Man(a1-3)[Fuc(a1-2)Gal(b1-4)[Fuc(a1-3)]GlcNAc(b1-2)Man(a1-6)]Man(b1-4)GlcNAc(b1-4)GlcNAc
# How it was run: as §1
# [4] = target: Fuc(a1-2)Gal(b1-4)[Fuc(a1-3)]GlcNAc(b1-3)[Neu5Ac(a2-6)Gal(b1-4)GlcNAc(b1-6)]Gal(b1-4)Glc
# How it was run: as §1
# [5] = target: Fuc(a1-2)Gal6S(b1-4)Glc
# How it was run: as §1
# [6] = target: Fuc(a1-2)[Gal(a1-3)]Gal(b1-3)GlcNAc
# How it was run: as §1
# [7] = target: Fuc(a1-2)[GalNAc(a1-3)]Gal(b1-3)GalNAc(b1-3)Gal(a1-4)Gal(b1-4)Glc
# How it was run: as §1
# [8] = target: Fuc(a1-2)[GalNAc(a1-3)]Gal(b1-4)GlcNAc(b1-2)Man(a1-3)[Fuc(a1-2)[GalNAc(a1-3)]Gal(b1-4)GlcNAc(b1-2)Man(a1-6)]Man(b1-4)GlcNAc(b1-4)[Fuc(a1-6)]GlcNAc
# How it was run: as §1
# [9] = target: Fuc(a1-2)[GalNAc(a1-3)]Gal(b1-4)GlcNAc(b1-3)Gal(b1-4)GlcNAc(b1-3)Gal(b1-4)GlcNAc
# How it was run: as §1
# [10] = target: Fuc(a1-2)[GalNAc(a1-3)]Gal(b1-4)[Fuc(a1-3)]GlcNAc(b1-3)GalNAc
# How it was run: as §1
# [11] = target: Fuc(a1-4)GlcNAc
# How it was run: as §1
# [12] = target: Gal(a1-3)Gal(b1-4)GlcNAc(b1-2)Man(a1-3)[Gal(a1-3)Gal(b1-4)GlcNAc(b1-2)Man(a1-6)]Man(b1-4)GlcNAc(b1-4)GlcNAc
# How it was run: as §1
# [13] = target: Gal(b1-3)GalNAc(b1-3)Gal
# How it was run: as §1
# [14] = target: Gal(b1-3)GlcNAc(a1-6)Gal(b1-4)GlcNAc
# How it was run: as §1
# [15] = target: Gal(b1-3)GlcNAc(b1-2)Man(a1-3)[Gal(b1-3)GlcNAc(b1-2)Man(a1-6)]Man(b1-4)GlcNAc(b1-4)[Fuc(a1-6)]GlcNAc
# How it was run: as §1
# [16] = target: Gal(b1-3)GlcNAc(b1-2)[Gal(b1-3)GlcNAc(b1-6)]Man(a1-6)[Gal(b1-3)GlcNAc(b1-2)Man(a1-3)]Man(b1-4)GlcNAc(b1-4)GlcNAc
# How it was run: as §1
# [17] = target: Gal(b1-3)GlcNAc(b1-3)Gal(b1-4)Glc
# How it was run: as §1
# [18] = target: Gal(b1-3)GlcNAc(b1-3)Gal(b1-4)GlcNAc(b1-2)[Gal(b1-3)GlcNAc(b1-3)Gal(b1-4)GlcNAc(b1-6)]Man(a1-6)[Gal(b1-3)GlcNAc(b1-3)Gal(b1-4)GlcNAc(b1-2)Man(a1-3)]Man(b1-4)GlcNAc(b1-4)[Fuc(a1-6)]GlcNAc
# How it was run: as §1
# [19] = target: Gal(b1-3)GlcNAc(b1-3)Gal(b1-4)GlcNAc(b1-3)Gal(b1-4)GlcNAc(b1-2)[Gal(b1-3)GlcNAc(b1-3)Gal(b1-4)GlcNAc(b1-3)Gal(b1-4)GlcNAc(b1-6)]Man(a1-6)[Gal(b1-3)GlcNAc(b1-3)Gal(b1-4)GlcNAc(b1-3)Gal(b1-4)GlcNAc(b1-2)Man(a1-3)]Man(b1-4)GlcNAc(b1-4)[Fuc(a1-6)]GlcNAc
# How it was run: as §1
# [20] = target: Gal(b1-3)[Fuc(a1-4)]GlcNAc(b1-6)GalNAc
# How it was run: as §1
# [21] = target: Gal(b1-4)GalNAc(a1-3)[Fuc(a1-2)]Gal(b1-4)GlcNAc
# How it was run: as §1
# [22] = target: Gal(b1-4)Glc
# How it was run: as §1
# [23] = target: Gal(b1-4)GlcNAc(b1-3)Gal(b1-3)GalNAc
# How it was run: as §1
# [24] = target: Gal(b1-4)GlcNAc(b1-3)Gal(b1-4)GlcNAc(b1-3)Gal(b1-4)GlcNAc(b1-3)Gal(b1-4)GlcNAc(b1-3)Gal(b1-4)GlcNAc(b1-2)Man(a1-3)[Gal(b1-4)GlcNAc(b1-3)Gal(b1-4)GlcNAc(b1-3)Gal(b1-4)GlcNAc(b1-3)Gal(b1-4)GlcNAc(b1-3)Gal(b1-4)GlcNAc(b1-2)Man(a1-6)]Man(b1-4)GlcNAc(b1-4)GlcNAc
# How it was run: as §1
# [25] = target: Gal(b1-4)GlcNAc(b1-3)Gal(b1-4)GlcNAc(b1-3)Gal(b1-4)GlcNAc(b1-3)Gal(b1-4)GlcNAc(b1-3)Gal(b1-4)GlcNAc(b1-2)[Gal(b1-4)GlcNAc(b1-3)Gal(b1-4)GlcNAc(b1-3)Gal(b1-4)GlcNAc(b1-3)Gal(b1-4)GlcNAc(b1-3)Gal(b1-4)GlcNAc(b1-6)]Man(a1-6)[Gal(b1-4)GlcNAc(b1-3)Gal(b1-4)GlcNAc(b1-3)Gal(b1-4)GlcNAc(b1-3)Gal(b1-4)GlcNAc(b1-3)Gal(b1-4)GlcNAc(b1-2)Man(a1-3)]Man(b1-4)GlcNAc(b1-4)[Fuc(a1-6)]GlcNAc
# How it was run: as §1
# [26] = target: Gal3S(b1-4)Glc
# How it was run: as §1
# [27] = target: Gal6S(b1-3)GlcNAc
# How it was run: as §1
# [28] = target: GalNAc(a1-3)GalNAc(b1-3)Gal(a1-4)Gal(b1-4)Glc
# How it was run: as §1
binder,measurement,setting,value
FimD (Bordetella pertussis) (protein) MPARVISFCGAALAVWAGLAVQPAMAVDPPVDCGRALGLHFWSSASLISDQTPDGTLIGKPVVGRSLLSKSCKVPDDIKEDLSDNHDGEPVDIVLELGSNYKIRPQSYGHPGIVVDLPFGSTEETGIAIYIDFGSSPMQKVGERQWLYPQKGEVLFDVLTINGDNAEVRYQAIKVGPLKRPRKLVLSQFPNLFTYKWVFMRGTSQERVLAQGTIDTDVATSTIDLKTCRYTSQTVSLPIIQRSALTGVGTTLGMTDFQMPFWCYGWPKVSVYMSATKTQTGVDGVALPATGQAAGMASGVGVQLINGKTQQPVKLGLQGKIALPEAQQTESATFSLPMKAQYYQTSTSTSAGKLSVTYAVTLNYD,glycan array binding signal (z-score),[1],-0.342
same,glycan array binding signal (z-score),[2],-0.052
same,glycan array binding signal (z-score),[3],0.133
same,glycan array binding signal (z-score),[4],-0.355
same,glycan array binding signal (z-score),[5],-0.056
same,glycan array binding signal (z-score),[6],-0.256
same,glycan array binding signal (z-score),[7],-0.248
same,glycan array binding signal (z-score),[8],-0.394
same,glycan array binding signal (z-score),[9],0.141
same,glycan array binding signal (z-score),[10],19.2
same,glycan array binding signal (z-score),[11],1.73
same,glycan array binding signal (z-score),[12],1.67
same,glycan array binding signal (z-score),[13],-0.089
same,glycan array binding signal (z-score),[14],-0.163
same,glycan array binding signal (z-score),[15],0.621
same,glycan array binding signal (z-score),[16],0.171
same,glycan array binding signal (z-score),[17],-0.264
same,glycan array binding signal (z-score),[18],1.82
same,glycan array binding signal (z-score),[19],0.259
same,glycan array binding signal (z-score),[20],2.73
same,glycan array binding signal (z-score),[21],-0.051
same,glycan array binding signal (z-score),[22],-0.288
same,glycan array binding signal (z-score),[23],-0.264
same,glycan array binding signal (z-score),[24],0.072
same,glycan array binding signal (z-score),[25],0.919
same,glycan array binding signal (z-score),[26],-0.263
same,glycan array binding signal (z-score),[27],0.772
same,glycan array binding signal (z-score),[28],-0.169
